Assay results reported in PubChem BioAssay (EPA / NIEHS).
Results filed as inconclusive are left out. The source made the active and inactive calls. How the source made its calls, unless noted: active means hit-call score of the fitted dose curve at least 0.9, where 1 is the maximum; inactive means score below 0.9.

Key:
[1] = CCTE_Shafer_MEA_dev_network_spike_number: CCTE's Neural Network Formation Assay for Number of Network Spikes, Shafer Lab (AID 2284048);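 further: synchronized bursts across electrodes counted on days 5 7 9 12 and integrated as AUC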
Summary of the method: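 Rat cortical primary cultures on 48-well MEA (16 electrodes/well); continuous exposure DIV 0–12, full medium and treatment exchange DIV 5, 9. Readout: network spike count, AxIS adaptive detection, recordings DIV 5/7/9/12 collapsed to AUC; loss-of-signal fit, DMSO baseline.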

[2] = CCTE_Shafer_MEA_dev_network_spike_peak: CCTE's Neural Network Formation Assay for Mean Number of Electrodes in Network Spike, Shafer Lab (AID 2284049);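 further: fitted for loss of signal meaning fewer electrodes in network spikes than DMSO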
Summary of the method: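 Network-spike peak electrode count from recordings on days 5, 7, 9 and 12 was combined as trapezoidal area under the curve. Rat cortical cultures were treated continuously from plating, with compound renewed at each feed (DIV 5, 9); fits versus DMSO.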

[3] = CCTE_Shafer_MEA_dev_spike_duration_mean: CCTE's Neural Network Formation Assay for Mean Spike Duration, Shafer Lab (AID 2284051);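 further: mean network spike duration pooled as area under curve over DIV 5 to 12 recordings; potency for a decrease in mean network spike duration versus DMSO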
Summary of the method: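 Readout is the average length of network spikes, clustered firing across electrodes, summed over DIV 5, 7, 9 and 12 as area under the curve. Neurons from rat cortex developed networks on MEA plates under continuous 12-day exposure.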

[4] = CCTE_Shafer_MEA_dev_network_spike_duration_std: CCTE's Neural Network Formation Assay for Standard Deviation of Network Spike Duration, Shafer Lab (AID 2284052);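 further: area under curve of spike duration SD across recording days 5 to 12; hits are decreases in network spike duration SD versus DMSO vehicle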
Summary of the method: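 Read-out is the trapezoidal area-under-the-curve across recordings made on days 5, 7, 9 and 12, fitted in the negative direction against DMSO baseline. Neurons were primary rat cortical cells treated from day 0, with treatment renewed at each feed.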

[5] = CCTE_Shafer_MEA_dev_per_network_spike_spike_number_mean: CCTE's Neural Network Formation Assay for Mean Number of Spikes in a Network Spike, Shafer Lab (AID 2284053);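 further: fitted as decrease in spikes per network spike relative to DMSO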
Summary of the method: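 Continuous twelve-day exposure of developing rat cortical networks grown over 16 microelectrodes per well; spontaneous firing is captured at four time points, and the per-network-spike spike number is integrated over development by trapezoidal AUC.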

[6] = CCTE_Shafer_MEA_dev_per_network_spike_spike_percent: CCTE's Neural Network Formation Assay for Percent of Spikes in a Network Spike, Shafer Lab (AID 2284054)
Summary of the method: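 Read-out: percent of spikes falling in a 0.05 s window at network-spike peak, from spontaneous MEA recordings on days 5, 7, 9 and 12; trapezoidal AUC; loss of signal versus DMSO. Rat cortical cultures, compound present throughout.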

[7] = UKN5_HCS_SBAD2_cell_viability: Viability Assessment in the University of Konstanz (UKN) Leist Lab Neurite Outgrowth Assay in human iPSC-derived immature Dorsal Root Ganglia Neurons (UKN5) (AID 2284056)
Summary of the method: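 iPSC-derived immature peripheral neurons (SBAD2) seeded on Matrigel with CHIR99021, SU5402 and DAPT, dosed 1 h later for 24 h. Viability from Hoechst H-33342 and calcein-AM live staining, high-content imaging; bidirectional fit versus DMSO.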

[8] = CCTE_Shafer_MEA_dev_LDH: CCTE's Lactate Dehydrogenase Assay for Cytotoxicity in the Neural Network Formation Assay, Shafer Lab (AID 2284068; active means hit-call score of the fitted dose curve at least 0.9, where 1 is the maximum;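 further: exposure for twelve days from plating with re-dosing on DIV 5 and 9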)
Summary of the method: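 Cytotoxicity companion to network-formation recordings: rat cortical neurons received compound over 12 days of development, re-dosed at DIV 5 and 9 feeds. Viability was inferred from LDH enzyme activity relative to DMSO.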

[9] = CCTE_Shafer_MEA_acute_AB: CCTE's Alamar Blue Assay for Cytotoxicity in the Neural Acute Assay, Shafer Lab (AID 2284069; active means hit-call score of the fitted dose curve at least 0.9, where 1 is the maximum;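 further: active compounds lower the viability signal compared with DMSO wells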)
Summary of the method: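 Metabolic activity in chemically exposed rat cortical neurons (MEA cultures, day 13/15 post-plating) measured via CellTiter Blue resazurin reduction, 544/590 nm fluorescence; fitted relative to DMSO, with signal loss indicating reduced viability.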

[10] = UKN5_HCS_SBAD2_neurite_outgrowth: University of Konstanz (UKN) Leist Lab Neurite Outgrowth Assay in human iPSC-derived immature Dorsal Root Ganglia Neurons (UKN5) (AID 2284070); conditions: actives raise or lower the signal
Summary of the method: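 Neurite outgrowth is quantified as calcein-AM-labelled neurite area in human iPSC-derived peripheral neurons treated for 24 h, starting 1 h after plating in medium with CHIR99021 (1.5 uM), SU5402 (5 uM) and DAPT (5 uM).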

[11] = CCTE_Shafer_MEA_dev_AB: CCTE's Alamar Blue Assay for Cytotoxicity in the Neural Network Formation Assay, Shafer Lab (AID 2284083; active means hit-call score of the fitted dose curve at least 0.9, where 1 is the maximum;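 further: twelve days of exposure from plating with re-dosing on DIV 5 and 9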)
Summary of the method: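 Fluorescent resazurin reduction serves as the viability read-out, with DMSO as negative control and baseline. Cells were primary rat cortical neurons grown on MEA plates and dosed from day 0 to day 12, treatment renewed on DIV 5 and 9.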

[12] = CCTE_Shafer_MEA_acute_LDH: CCTE's Lactate Dehydrogenase Assay for Cytotoxicity in the Neural Acute Assay, Shafer Lab (AID 2284086; active means hit-call score of the fitted dose curve at least 0.9, where 1 is the maximum;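 further: active means LDH release rises above DMSO vehicle level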)
Summary of the method: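 Cytotoxicity readout: spectrophotometric LDH activity in supernatant of rat primary cortical neurons, post-plating day 13 or 15, sampled after 40 min compound exposure; signal gain relative to DMSO baseline.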

[13] = CCTE_Shafer_MEA_dev_mutual_information_norm: CCTE's Neural Network Formation Assay for Mutual Information Normalization, Shafer Lab (AID 2284091);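 further: mutual information between electrodes summarised as area under curve across four recording days; potency is for a decrease in mutual information relative to DMSO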
Summary of the method: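 Neurons from rat cortex were seeded at 1.5 x 10^5 cells/well onto PEI-coated MEAs in a laminin drop, then exposed to compound from day 0 for twelve days. Network recordings on four days gave mutual information, summarised by AUC relative to DMSO.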

[14] = CCTE_Shafer_MEA_dev_correlation_coefficient_mean: CCTE's Neural Network Formation Assay for Mean Correlation Coefficient, Shafer Lab (AID 2284093);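 further: well mean pairwise spike train correlation integrated as AUC over recording days 5 to 12; potency fitted for loss of correlation relative to DMSO vehicle wells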
Summary of the method: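 Read-out: well-mean correlation coefficient of spike trains between electrode pairs, collapsed over four recording days as trapezoidal area-under-the-curve. Developing rat cortical neuron networks grown on MEAs received test chemical continuously from plating.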

[15] = UKN2_HCS_IMR90_neural_migration: University of Konstanz (UKN) Leist Lab Neural Crest Cell Migration Assay in human induced IMR90 Pluripotent Stem Cells (UKN2) (AID 2284204); conditions: actives raise or lower the signal
Summary of the method: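 Stopper-exclusion migration (cMINC), human iPSC-derived neural crest cells; N2-S + EGF/FGF; compound added 24 h post-stopper removal, 24 h exposure. Readout: calcein-AM/Hoechst 30 min, HCS fluorescence imaging; bidirectional fitting, DMSO baseline.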

[16] = UKN4_HCS_LUHMES_neurite_outgrowth: University of Konstanz (UKN) Leist Lab Neurite Outgrowth Assay in human LUHMES cells (UKN4) (AID 2284206); conditions: actives raise or lower the signal
Summary of the method: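 Neurite area in dopaminergic-model LUHMES neurons is measured by high-content imaging of calcein-AM after 24 h treatment starting shortly after day-2 replating; Hoechst staining tracks viability.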

[17] = CCTE_Mundy_HCI_Cortical_Synap_Neur_Matur_NeuriteSpotCountPerNeuriteLength: CCTE's Synaptogenesis and Neurite Maturation Assay in rat cortical cells for Neurite Spot Count per Neurite Length, Mundy Lab (AID 2284210)
Summary of the method: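 Read-out: synaptophysin puncta counted along MAP2-stained neurites, normalised to neurite length, by automated high-content imaging. Rat cortical cells; AraC DIV 5; chemical dosing DIV 7; termination DIV 12. DMSO baseline.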

[18] = CCTE_Mundy_HCI_Cortical_Synap_Neur_Matur_BPCount: CCTE's Synaptogenesis and Neurite Maturation Assay in rat cortical cells for Branch Point Count, Mundy Lab (AID 2284211)
Summary of the method: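 In this multiplexed morphology assay, cortical cells from rat receive chemicals at DIV 7 and are fixed at DIV 12, then immunostained and imaged; branch points are counted, with DMSO as baseline.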

Measured: AC50

CNCCC(Oc1ccc(C(F)(F)F)cc1)c1ccccc1 (stereo not drawn)
inactive: [1] | [9] | [12]
active: [2] 2.8 µM | [3] 1.88 µM | [4] 2.01 µM | [5] 1.07 µM | [6] 7.65 µM | [7] 18.8 µM | [8] 2.08 µM | [10] 12.7 µM | [11] 5 µM | [13] 2.58 µM | [14] 4.19 µM | [15] 15 µM | [16] 7.3 µM | [17] 12 µM | [18] 6.57 µM
